Where a chain is given by its changes, count along the chain named. Whole data set: some 24,000 sequences, median “enrichment r” near 0.99, cut for the highest 2% near 3.7. The list comes from a sample in which the highest values are over-represented; it also holds similar and randomly drawn sequences.

23 molecules from PMC12136788 can be followed below.

B1: 65775431_65775551_264_CDS_ENSG00000116675_ENST00000371069|human|control|control (ssRNA)
RNA: GGGAGUUCUACAGUCCGACGAUCCACUCUCUGCUUGCCGCCAACCCCGCCGCUUCCCGCACUUAAGUCCCCGUUACUGUCCACCAGCUGCAAAGAUUCAUAACCAUCGUUGCUGGUCUUUUUCCGGUAGCUCCCGAGGAGGCUCAACAGAGGAUUGAGCAUCA
B2: chr4:42581876:42581877:-_ENSG00000124406_ENST00000264449|hu_hu|FALSE|FALSE (ssRNA)
RNA: GGGAGUUCUACAGUCCGACGAUCGCCACCAUAGUUUAGAUUGAGAUACCAGUCUUUUCCAGAAUGCCUUCGAUUCCAAAUGGCUGAGCCCACAGAACAGACAAGAGACAUGGCAAUUAAGAUACAAAAUAAAAUCAAAAUUUGCAACAGAGGAUUGAGCAUCA
B3: chr21:34924512:34924513:+_ENSG00000159140_ENST00000381679|hu_mus|motif|central (ssRNA)
RNA: GGGAGUUCUACAGUCCGACGAUCAGAUGACAUCAUGGAACGUUCUGCAGCAUAGGACAUCAUCAUAGAACGUCUAGAUGCGGACAUCAAGGGUCUAGGUGCUAACCUGUAUGGCCUAGGUGCUAUCCUAUAGGACCUGGGUGCCAACAGAGGAUUGAGCAUCA
B4: 122452171_122453414_3711_CDS_ENSMUSG00000034602_ENSMUST00000073792|mouse|control|control (ssRNA)
RNA: GGGAGUUCUACAGUCCGACGAUCUCGGUCCAGUAGAUGAAAGAGUACCUUCCAAAUAACGGUGUGCCAGGUGGAGUGCUGCAGCAGGGUCCCGUGCGCUCCGAUCGUGGAGAACAGGGUCUGCCCUGCGCUCUUCCUCACGGCCAACAGAGGAUUGAGCAUCA
B5: chr17:56552419:56552420:-_ENSMUSG00000013236_ENSMUST00000086828|mus_mus|mus_mus_mus_hu_False|1_48 (ssRNA)
RNA: GGGAGUUCUACAGUCCGACGAUCAAAAAAUACACUAUUUAAAAAAAAUGAAAUGUCACGGGAUACAGUUACACUGAGAGUUUUAAAAAAAAAUAAGAUUCUGGUCCCAGCCCAGUGUCCCCAGGCUGCAGAGCGGGGCAGAGGCAACAGAGGAUUGAGCAUCA
B6: chr17:56552419:56552420:-_ENSMUSG00000013236_ENSMUST00000086828|mus_mus|mus_mus_mus_hu_False|48_58 (ssRNA)
RNA: B5 RNA with G77C, G79C, U81A, C138A, A139G, G143C
B7: chr17:56552419:56552420:-_ENSMUSG00000013236_ENSMUST00000086828|mus_mus|mus_mus_mus_hu_False|48_48 (ssRNA)
RNA: B5 RNA with C138A, A139G, G143C
B8: chr17:56552419:56552420:-_ENSMUSG00000013236_ENSMUST00000086828|mus_mus|mus_mus_mus_hu_False|48_98 (ssRNA)
RNA: B5 RNA with U38A, U39A, C138A, A139G, G143C
B9: 35626089_35772405_348_CDS_ENSG00000108100_ENST00000265375|human|control|control (ssRNA)
RNA: GGGAGUUCUACAGUCCGACGAUCGUCCGUCUGAGAUUUACUGAGGAAUAUUGUGCUGGCCCGAGGAUGAUCUGAAGGAUUGAAUUCCAUGUUCAAAUCGUCUAUGUUCUCCCGGUCGCUGAUGUGCUGCAGGUUGCAGCCCGUCAACAGAGGAUUGAGCAUCA
B10: chr2:216981417:216981418:+_ENSG00000079246_ENST00000392132|hu_hu|hu_hu_hu_mus_True|18_98 (ssRNA)
RNA: GGGAGUUCUACAGUCCGACGAUCCUGAUACUGGUCCCCACCAGAAAGGGCAUUAUCAGUGCCAUCUGUGCCAUAGAGGACUAACGCAAUCUCAUCUUUGCUCUCCGAAAAUACCUGUCGCUGUACAAACAUAGUCAUCACUUUCAACAGAGGAUUGAGCAUCA
B11: chr11:48616917:48616918:+_ENSMUSG00000020372_ENSMUST00000020640|mus_mus|FALSE|FALSE (ssRNA)
RNA: GGGAGUUCUACAGUCCGACGAUCGACGAUGAUAGGGUUGCUGCUGUUCGGGGAGAAGCGGACACAAGACACCCAUUCUGAAUGACUCUCAUCCUGGACCGUGUACUUGCAGACACCCAGAGUAUUCCAUAACUUUAUGGUCUUCAACAGAGGAUUGAGCAUCA
B12: chr7:143080189:143080190:+_ENSG00000159840_ENST00000392910|hu_hu|FALSE|FALSE (ssRNA)
RNA: GGGAGUUCUACAGUCCGACGAUCUGGGGCUCCAGGACUGAACUUGGAAGCCACAGGAGUAAACUUAGGAGUCACUGGAGAAAACUUAGGGGCUGGAGCCGGAGAUGAGGCUGGGGGCCCUCGGGGCUGGGUGUUAGCCAAAGACAACAGAGGAUUGAGCAUCA
B13: chr15:81680702:81680703:-_ENSMUSG00000048546_ENSMUST00000050467|mus_mus|motif|central (ssRNA)
RNA: GGGAGUUCUACAGUCCGACGAUCGAGAGAGAGUUGAGGCUAGGGCCAGACUUAUUUGGGUGGCAGGCCCUGAGAAGACAGCGGGGUUGGGGGUUGUGGACACGGGGGUGGAGGGUGGGGGGGUGUCAGCCUCUCCCUGUUUCACAACAGAGGAUUGAGCAUCA
B14: chr14:66974463:66974464:+_ENSMUSG00000022044_ENSMUST00000074523|mus_hu|mus_mus_mus_hu_False|88_88 (ssRNA)
RNA: GGGAGUUCUACAGUCCGACGAUCUUGUAGGACGACUUAUUCAGGGGAUCAGACAAGAAGCAGGAGCAGAACAAGGACACCAGCGGGAGCUCCUUCAUCUUCUCUUUGUAGGCAGCAAGGGUCAUGUUUCUGGGAUCUGGUGGCCAACAGAGGAUUGAGCAUCA
B15: 34053828_34053948_230_3pUTR_ENSMUSG00000051390_ENSMUST00000053429|mouse|control|control (ssRNA)
RNA: GGGAGUUCUACAGUCCGACGAUCUGGUCACCUCAGGGAAGGACACGUGUACCACUGCAGCUGCCGGCAGAGGCAGUGGCGGUGGAGCCAGUGACAGAGGCAGUGGGAGUGUGGCCCCACUGGGUGACAGAGCAGACGGCUCCACAACAGAGGAUUGAGCAUCA
B16: chr6:43255143:43255144:+_ENSG00000146216_ENST00000259750|hu_mus|FALSE|FALSE (ssRNA)
RNA: GGGAGUUCUACAGUCCGACGAUCUCCUAGGCCUCCCCUUCUUUCAAUCUCCAAACCUGGGUGUUGUUGGUCCUACGGCAGAAGGGAGACUGAGGGGGGCACCUACACUCACAGUUAGGUUGGUGGCAAGGGGCAGGCCCAGGGCAACAGAGGAUUGAGCAUCA
B17: chr14:67424093:67424094:-_ENSMUSG00000022048_ENSMUST00000022629|mus_hu|motif|central (ssRNA)
RNA: GGGAGUUCUACAGUCCGACGAUCGAGAGACGGGGUGUGGGGCCCCAAGGGGGACCCCAUGAACUGGCUGCUCCACAGUAACGGUCACAGGCUCUUAAAAAAAAAAACAAAAAAAAAAAAAGGAAGGAAGAAAGAAGUCUCAGACAACAGAGGAUUGAGCAUCA
B18: 23240013_23240133_1240_CDS_ENSG00000136243_ENST00000258742|human|control|control (ssRNA)
RNA: GGGAGUUCUACAGUCCGACGAUCACUACCAAAACCAGCCACAGAACUGCCACCUCCAAAGGCUGGGGCCACUGGAGCUCUGACAGGACCUGUUGCCAAGGAAGCUGGAAGUCCUGAAAAUCCAGGUGAUCCAAAACUGGAAGCCAACAGAGGAUUGAGCAUCA
B19: chrX:71549400:71549401:+_ENSMUSG00000019087_ENSMUST00000019231|mus_hu|mus_mus_mus_hu_False|28_68 (ssRNA)
RNA: GGGAGUUCUACAGUCCGACGAUCGCAGUAGGAAGAGGGAAGCUCUUCAGUCCAGUGCGCUGCAGGGAGAAACAUGAACAACACGGACACCGUCCCACCCUCAACCCUCUCAGGUGUACAGGGUCACACAAUCUGGGUCAAAGACAACAGAGGAUUGAGCAUCA
B20: chr14:67424093:67424094:-_ENSMUSG00000022048_ENSMUST00000022629|mus_hu|FALSE|FALSE (ssRNA)
RNA: B17 RNA with G82U, G83A
B21: chr22:32879901:32879902:+_ENSG00000100225_ENST00000397426|hu_mus|hu_hu_hu_mus_False|78_78 (ssRNA)
RNA: GGGAGUUCUACAGUCCGACGAUCCUCUUCCAUACUCAUGGCAUCCUGAAUUGACUCAGCUUCAAAAUUUUGACUAGGCCCUUCCAUACUGUCAUCAGUCCAGGCAUCAAAUGGGGUGGCCUGUCCUUGGGAUGAAUCAGUCCCCAACAGAGGAUUGAGCAUCA
B22: 157127611_157127731_2631_3pUTR_ENSMUSG00000026469_ENSMUST00000027741|mouse|control|control (ssRNA)
RNA: GGGAGUUCUACAGUCCGACGAUCAUUAAAAGUAGCUUUGUGGAGGAGGUGCUGCUCCAAGCUGCACUUUCCCUGCAAGUGCUGCCAGUGUCUCUGCACUGGCUAUGAAGGAAGGGAAAAACUCUCCAUAGAAACUGACAGAAACAACAGAGGAUUGAGCAUCA
B23: chr8:73282188:73282189:+_ENSMUSG00000031840_ENSMUST00000034301|mus_hu|FALSE|FALSE (ssRNA)
RNA: GGGAGUUCUACAGUCCGACGAUCUAGGGUGUCAUCUGGCCCCUCUUCACAACUGACAACUGUGGAUGGGGGUGAAUUUUAAAAAAAGGCGGGGGGGGGGGGUUCAGGAGGGUGAGCGGUGAGUUCACGGGGCCACGAGACACCCAACAGAGGAUUGAGCAUCA

The experiment concerns the target T1, UNK ZnF1-3 (human, UniProt Q9C0B0 31-174).
T1 sequence: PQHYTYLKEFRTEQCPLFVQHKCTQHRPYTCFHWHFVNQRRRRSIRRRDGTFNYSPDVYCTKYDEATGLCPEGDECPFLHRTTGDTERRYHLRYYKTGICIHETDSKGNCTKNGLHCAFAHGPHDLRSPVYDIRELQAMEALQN
In words: nsRBNS (natural sequence RNA bind-n-seq); RBNS binding buffer (assumed for nsRBNS): 25 mM Tris pH 7.5, 150 mM KCl, 3 mM MgCl2, 0.01% Triton X-100, 500 ug/ml BSA, 20 U/ml SUPERase-In, 4 C; UNK is unkempt and MSI1 is Musashi-1; names of the RNAs are library labels; protein concentration not given here; high values mean tight binding.
Molecule B1 came in with a binding signal of 0.845 enrichment R. As to B2, the binding signal stood at 3.52 enrichment R. For the molecule B3, the binding signal is 0.683 enrichment R. For B4, the binding signal was 0.594 enrichment R. The molecule B5 came in with a binding signal of 3.79 enrichment R. In turn, B6 returned a binding signal of 8.56 enrichment R. B7 yielded a binding signal of 7.18 enrichment R.

B8: the binding signal is 11.1 enrichment R.

For B9, the binding signal worked out at 0.777 enrichment R.

In turn, B10 returned a binding signal of 1.16 enrichment R. The molecule B11 returned a binding signal of 0.907 enrichment R. Consider B12, for which the binding signal is 1.45 enrichment R. For the molecule B13, the binding signal was 4.46 enrichment R. Regarding B14, the binding signal is 2 enrichment R. In turn, B15 showed a binding signal of 0.895 enrichment R. As for B16, the binding signal was found to be 0.766 enrichment R. In the case of B17, the binding signal was determined as 7.78 enrichment R. In turn, B18 registered a binding signal of 1.23 enrichment R. For the molecule B19, the binding signal was 1.64 enrichment R. With B20, the binding signal was found to be 20.5 enrichment R.

The molecule B21 had a binding signal of 1.23 enrichment R. In the case of B22 it was 0.603 enrichment R; in that of B23, 4.04 enrichment R.
